Compounds with a hit are over-represented: about 0.66% of the library has one in this group of screens.
Htt clearance: compounds clearing mutant huntingtin protein; 0.42% of 47,000 active; inhibition, % at 1.5 µM; HeLa Exon1htt(103Q)mCFP, aggregate imaging; zero = plate's median compound well;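 active = inhibition of aggregate fluorescence above about 70%, also judged a hit by eye on the cell image, limit read from the data, passing the limit was not always enough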;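 also: cells exposed to compound for three days before fixation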
SK-BR-3 tox 24h: SK-BR-3 proliferation inhibitors; SK-BR-3 viability, CellTiter-Glo ATP luminescence, 24 h; stronger effect = lower value; viability, % at 10 µM; 0.47% of 41,000 active; AID 847;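 active = viability at or below the median of all test compounds minus 3 SD, in both replicates if run twice, cut at about 45% in these data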
Hits are given with their value; 0 = inactive; - = no result shown.

SMILES | Htt clearance | SK-BR-3 tox 24h
COc1cc(C(=O)Nc2ccc(S(=O)(=O)N3CCCCC3C)cc2)cc(OC)c1OC (centres undefined) | - | 0
CCOC(=O)N1CCC(N2C(=O)c3ccc(C(=O)NCc4ccco4)cc3C2=O)CC1 | 0 | -
Cc1cc(NC(=O)CS(=O)(=O)c2cn(Cc3ccccc3Cl)c3ccccc23)no1 | - | 34
CCn1c(CSc2nc(C)cs2)nc2cc(S(=O)(=O)N(C)C)ccc21 | 0 | -
O=C(c1ccc(-n2cnnn2)cc1)N1CCOCC1 | 0 | 0
CCCc1cc(C(=O)Nc2ccc(C)cc2)no1 | 0 | -
Cc1ccc2c(c1)nnn2C1CCN(S(=O)(=O)c2ccc(C(=O)N(C)C3CCCCC3)cc2)CC1 | - | 0
CCc1ccc(NC(=O)c2cnn3ccccc23)cc1 | 0 | -
COc1ccc(-c2nnc(SCC(=O)N3CCCC3)o2)cc1OC | 0 | 0
CS(=O)(=O)c1nc(-c2ccco2)cc(C(F)(F)F)n1 | 0 | 31
FC(F)(F)c1cc(-c2ccco2)nc(NCc2ccco2)n1 | 0 | 0
COc1ccc(CN(C(=O)c2cnccn2)C(C(=O)NC(C)(C)C)c2cc(OC)c(OC)c(OC)c2)cc1 (centres undefined) | 70 | -
COCCCn1c(SCC(=O)Nc2nnc(C)s2)nnc1-c1ccoc1C | 78 | 0
COCCNc1c(-c2ccc(O)cc2)nc2ccc(Cl)cn12 | 0 | 0
O=S1(=O)C=C(Sc2nc3ccccc3s2)c2ccccc21 | - | 22
COCc1cc(C)nc(Nc2ccc(C)c(C)c2)c1C#N | 0 | -
CC1CCN(c2ccccc2N)CC1 | 0 | 0
O=C(CN1C(=O)c2ccccc2S1(=O)=O)NCCSc1ccccc1 | - | 44
CN(CC(=O)NCCc1ccccc1)S(=O)(=O)c1ccc(Br)cc1 | 0 | -
COc1cc(C(C(=O)NC(C)(C)C)N(Cc2ccc3c(c2)OCO3)C(=O)c2cnccn2)cc(OC)c1OC (centres undefined) | 0 | -
COc1cccc(C(=O)CSc2nc3ccccc3n2CC(=O)N(C(C)C)C(C)C)c1 | 0 | -
CCOc1ccccc1NC(=O)C1CCN(c2ccc(S(=O)(=O)N3CCCC3)cc2)CC1 | 72 | 0
Cn1c(=O)c2c(ncn2CCO)n(C)c1=O | - | 0
Nc1c(S(=O)(=O)c2cccc(Cl)c2)c2nc3ccccc3nc2n1/N=C/c1ccc(O)c(O)c1 | - | 2.7
Nn1c(SCC(=O)NC2CCCCC2)nnc1C1CC1 | 0 | -
SMILES | Htt clearance | SK-BR-3 tox 24h
CC(=O)c1cnc2cc(-c3ccc(Cl)cc3)nn2c1C | 0 | -
CC1(C)Cc2ccccc2C(/C(=N/O)C(N)=O)=N1 | 0 | 0
CCOC(=O)N1CCN(C(=O)CS(=O)(=O)c2cn(Cc3ccccc3Cl)c3ccccc23)CC1 | 0 | -
COc1ccc(CNC(=O)C2CCCN2S(=O)(=O)c2ccc(S(=O)(=O)N(C)C)cc2)cc1 (centres undefined) | - | 33
Cc1ccc(Oc2ccccc2)c(NC=O)c1 | - | 36
Cc1cc(C)nc(SC2=CS(=O)(=O)c3ccccc32)n1 | 0 | 0
CC(C)COc1ccc(C(=O)OCCN2CCOCC2)cc1 | 0 | -
Cc1cc(C)nc(SCc2nnc(SCC(N)=O)n2Cc2ccco2)n1 | 0 | -
CCOc1ccccc1NC(=O)C1CCN(S(=O)(=O)c2ccc(OC)c(OC)c2)CC1 | - | 0
CC(=O)c1cccc(NC(=O)N2CCN(S(C)(=O)=O)CC2)c1 | - | 0
CCCc1nc(SCC(=O)Nc2cc(C)on2)c2ccccc2n1 | - | 0
C=CCN=C(C)C1=C(O)CCC1=O | 77 | 0
CC(C)C[C@H](N)c1nnc(S(=O)(=O)Cc2ccc(F)cc2)o1 | - | 33
O=C(NCCC1=CCCCC1)C1CCN(S(=O)(=O)N2CCOCC2)CC1 | 0 | -
COc1ccc(C2=NOC(C(=O)NCc3ccccn3)C2)cc1OC (centres undefined) | 0 | -
O=C(NCC(=O)N(c1ccccc1)C(C(=O)NCC1CCCO1)c1ccccc1)c1ccco1 (centres undefined) | 0 | 0
CCOC(=O)N1CCN(c2ccc(Cl)c(Cl)c2)CC1 | - | 0
COCc1cc(C)nc(Nc2ccc(C)cc2C)c1C#N | - | 38
O=C1CCC(C(=O)NC2(C(=O)NC3CCCCC3)CCCCC2)N1 (centres undefined) | 0 | 28
CC(NS(=O)(=O)c1ccc(Cl)cc1)C(c1cccs1)N1CCN(C)CC1 (centres undefined) | 77 | -
Cc1ccc(N(C(=O)C2CCC(=O)N2)C2(C(=O)NC3CCCCC3)CCCCC2)cc1 (centres undefined) | - | 0
Cc1cc(NC(=O)CSc2nc(CCC3CCCC3)nc3ccccc23)no1 | 84 | 0
CCc1nnc(NC(=O)CSc2nnc(-c3ccoc3C)n2CC(C)C)s1 | - | 0
COC(=O)c1ccccc1NC(=O)Cn1c(-c2nonc2N)nc2ccccc21 | 0 | 0
CN(C)CCCOC(=O)c1ccc(Cl)cc1Cl | - | 0
SMILES | Htt clearance | SK-BR-3 tox 24h
CC(C)c1ccc(-c2noc(C3CCCN(C(=O)c4ccc(F)cc4F)C3)n2)cc1 (centres undefined) | - | 0
CCn1c(=S)[nH]c2nc3c(cc2c1=O)CCCC3 | 71 | -
CC(NS(C)(=O)=O)C(c1cccs1)N1CCN(c2ccccc2)CC1 (centres undefined) | 0 | -
CCN(CC)c1ccc(NC(=O)Nc2cccc(C(C)=O)c2)cc1 | 0 | 0
COc1ccc(-n2ccnc2SCC(=O)NCc2ccc3c(c2)OCO3)cc1 | 0 | -
Cc1ccc(-c2noc(C3CCCN(C(=O)c4ccc(F)cc4F)C3)n2)cc1 (centres undefined) | - | 42
COc1ccc(-c2nnc(SCC(=O)OC3CCCCC3)o2)cc1OC | 72 | 0
CC(C)CCn1cnc2c1c(=O)n(C)c(=O)n2C | 73 | 0
O=C(O)c1cccnc1SCc1ccccc1 | 0 | -
c1ccc2c(CSc3nnc(-c4ccncc4)o3)cccc2c1 | 0 | -
Cc1ccc(SCCNC(=O)CN2C(=O)c3ccccc3S2(=O)=O)cc1 | - | 0
Cc1cc2oc(=O)cc(CN3CCC(C)CC3)c2c(C)c1Cl | - | 0
CCN1CCN(c2ncc(C(=O)Nc3cc(Cl)ccc3OC)c3ccccc23)CC1 | - | 33
CNC(=O)C1CCCN1S(=O)(=O)c1ccc(OC)cc1 (centres undefined) | 0 | 0
CSc1cccc(NC(=O)C(C)NS(=O)(=O)c2ccc(F)cc2)c1 (centres undefined) | 0 | -
COc1ccc2nc(C)cc(N3CC(C)OC(C)C3)c2c1 (centres undefined) | 0 | -
COc1ccc(Cl)cc1NC(=O)CCN1CCN(c2ccccc2C)CC1 | 0 | -
CCc1ccc(C(=O)COC(=O)CNC(=O)CNC(=O)Cc2ccccc2)cc1 | 0 | -
COc1ccc(N2CCN(Cc3cc(=O)oc4cc(C)c(Cl)c(C)c34)CC2)cc1 | 0 | 42
O=C(NCc1ccc(F)cc1)c1cnn2ccccc12 | 75 | -
Cc1cc(C)n2nc3nc4c(cc3c2n1)CCCC4 | - | 0
Cc1cc(C)n2nc(SC(C)C(=O)NCc3ccco3)nc2n1 (centres undefined) | 0 | -
Cc1cccc(S(=O)(=O)c2c(N)n(Cc3ccco3)c3nc4ccccc4nc23)c1 | - | 0
O=C(O)/C(=C1\OC(=O)c2ccccc21)c1ccccc1 | 0 | -
Nc1cc(Cl)ccc1Oc1ccccc1 | 0 | 0
SMILES | Htt clearance | SK-BR-3 tox 24h
COc1ccc(NC(=O)C(NC(C)=O)C(=O)NCc2ccccc2)cc1 (centres undefined) | 0 | -
CC1CCN(c2ccc(C(=O)O)cc2N)CC1 | - | 43
COC(=O)CS(=O)(=O)c1nnc([C@H](Cc2ccccc2)NC(=O)OC(C)(C)C)o1 | 0 | 0
NC(=O)C1(N2CCCCC2)CCN(C(=O)c2ccc(-n3cnnn3)cc2)CC1 | 0 | 42
C=CCN=C(CC)C1=C(O)CCCC1=O | 0 | 0
CCOCCn1c(SCc2c(F)cccc2Cl)nc2c1c(=O)[nH]c(=O)n2C | 0 | 0

Compound activity as filed in PubChem BioAssay.
